Our source for the growth values is PubChem BioAssay (NCI).

Among the test systems are DU-145 prostate; K-562 leukemia; MALME-3M melanoma; MDA-MB-231 breast; RXF 393 renal; SF-268 CNS; SF-295 CNS; SF-539 CNS; UACC-257 melanoma; M14 melanoma; HCT-15 colon; HT29 colon; SNB-19 CNS; U251 CNS; PC-3 prostate; SK-MEL-5 melanoma; UACC-62 melanoma; LOX IMVI melanoma; SK-MEL-28 melanoma; SNB-75 CNS.
What all share (assay): NCI-60 one-dose screen, 48 h (100 = growth as untreated, 0 = no growth, -100 = all killed)
Conditions in all cases: 10 µM unless noted

About 83,000 compounds went through this panel and 20% of them were active in at least one assay; those are over-represented in the sample as a whole.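 Single-concentration screen, 48 h exposure, 96-well plates. Endpoint: percent growth. Below 10 = active.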 Unmarked numbers belong to inactive results. The source made the active and inactive calls.

For the compound `CCCCCCCC/C=C\CCCCCCCCOc1ccc(CC(=O)NCC[N+]2(C)CCOCC2)cc1`, the growth is 88.5% in the test with DU-145 prostate; 62.8% with K-562 leukemia; 80.9% in the test on MALME-3M melanoma; 68% with MDA-MB-231 breast; -38.6% (active) in the test on RXF 393 renal; 70.2% with SF-268 CNS. For the same compound, the growth with SF-295 CNS is 85.7%; with SF-539 CNS, 81.1%; in the test on UACC-257 melanoma it was 96.9%; in the test on M14 melanoma, 81.4%; with HCT-15 colon, 90.8%; in the test with HT29 colon it was 36.9%. Moreover, the growth in the test on SNB-19 CNS is 38.7%; with U251 CNS it was 15.4%; with PC-3 prostate, 12.5%; in the test with SK-MEL-5 melanoma, 99%; in the test on UACC-62 melanoma it was 57.5%; in the test on LOX IMVI melanoma, 84.2%. In addition, in the test with SK-MEL-28 melanoma, the growth was 93.7%.

Regarding `N#Cc1nc(-c2ccccc2)oc1S(=O)(=O)N1CCN(c2ccc(F)cc2)CC1`, the growth was 98.8% with DU-145 prostate; 3.68% (active) with K-562 leukemia; 51.8% with MALME-3M melanoma; 83.8% in the test with MDA-MB-231 breast; 89.8% in the test on RXF 393 renal; 88.8% with SF-268 CNS. The growth with SF-295 CNS is 105%; in the test on SF-539 CNS, 101%; in the test with UACC-257 melanoma it was 86.8%; with M14 melanoma it was 53.5%; in the test on HCT-15 colon it was 25.5%; in the test on HT29 colon it was 46%. The growth was 87.6% in the test on SNB-19 CNS; 82.1% in the test with U251 CNS; 67.5% with PC-3 prostate; 86.1% with SK-MEL-5 melanoma; 75.6% with UACC-62 melanoma; 15.2% with LOX IMVI melanoma. Further, the growth with SK-MEL-28 melanoma is 94.7%.

On to `Cc1cccc(N2CCC(=O)NC2=S)c1`, for which the growth with DU-145 prostate is 116%; in the test with K-562 leukemia, 112%; in the test with MALME-3M melanoma it was 95.9%; with MDA-MB-231 breast it was 89.9%; in the test on RXF 393 renal, 115%; with SF-268 CNS, 99.4%. Further, the growth is 103% in the test on SF-295 CNS; 96.7% with SF-539 CNS; 105% in the test on UACC-257 melanoma; 97.3% in the test with M14 melanoma; 107% in the test with HCT-15 colon; 113% in the test with HT29 colon. The growth is 92.5% with SNB-75 CNS; 104% with U251 CNS; 101% in the test on SK-MEL-5 melanoma; 96.4% in the test with UACC-62 melanoma; 97.2% in the test with LOX IMVI melanoma; 110% with SK-MEL-28 melanoma.

In the case of `COc1ccc(Cn2cc3c(c2-c2ccccc2)CCc2cnoc2-3)cc1`, the growth in the test on DU-145 prostate was -4.72% (active); with K-562 leukemia it was 13.7%; with MALME-3M melanoma, 70.2%; in the test on MDA-MB-231 breast it was 10.4%; with RXF 393 renal, 24.8%; in the test on SF-268 CNS, 16%. Also, the growth in the test on SF-295 CNS is 23.2%; with SF-539 CNS, -12.8% (active); with UACC-257 melanoma it was 78.8%; with M14 melanoma, 16.8%; with HCT-15 colon it was 16.7%; in the test on HT29 colon, 11.7%. Besides, the growth is 44.2% with SNB-75 CNS; 29.4% in the test with U251 CNS; -10% (active) in the test on SK-MEL-5 melanoma; 24% in the test on UACC-62 melanoma; 29.6% with LOX IMVI melanoma; 56.4% in the test on SK-MEL-28 melanoma.

Take `Cc1ccc(-c2nc(N3CCNCC3)c3oc(-c4ccc(C)cc4)nc3n2)cc1`: the growth in the test with DU-145 prostate is 11.9%; with K-562 leukemia it was -75% (active); in the test on MALME-3M melanoma it was 93.6%; with MDA-MB-231 breast, -72.1% (active); in the test on RXF 393 renal, 73.4%; in the test with SF-268 CNS, 28.5%. Moreover, the growth was 108% in the test with SF-295 CNS; 95.8% in the test with SF-539 CNS; 103% in the test with UACC-257 melanoma; -94.3% (active) in the test on M14 melanoma; -88% (active) with HCT-15 colon; -94.7% (active) in the test with HT29 colon. In addition, the growth is 39.1% with SNB-19 CNS; -98.5% (active) in the test on U251 CNS; -90.2% (active) with PC-3 prostate; 96.5% in the test on SK-MEL-5 melanoma; 95.4% with UACC-62 melanoma; -79.6% (active) in the test with LOX IMVI melanoma.

For `CC(=O)Oc1ccc(OC(C)=O)c2ccccc12`, the growth is 116% in the test with DU-145 prostate; 49.6% in the test with K-562 leukemia; 107% in the test on MALME-3M melanoma; -45.5% (active) in the test on MDA-MB-231 breast; 87.1% with RXF 393 renal; 87.5% in the test with SF-268 CNS. In addition, the growth in the test with SF-295 CNS is 105%; in the test on SF-539 CNS it was 99.9%; with UACC-257 melanoma, 78.1%; in the test on M14 melanoma it was 105%; in the test on HCT-15 colon it was 99.1%; with HT29 colon, 107%. The growth is 91.9% with SNB-19 CNS; 89% in the test on U251 CNS; 60.2% with SK-MEL-5 melanoma; 78% in the test with UACC-62 melanoma; 81.2% with LOX IMVI melanoma; 111% in the test with SK-MEL-28 melanoma.

For the compound `CC1CCN(C(=S)SCC(=O)NC(=O)c2ccccc2)CC1`, the growth was 107% in the test on DU-145 prostate; 97.1% in the test with K-562 leukemia; 95.5% in the test with MALME-3M melanoma; 117% in the test on MDA-MB-231 breast; 136% in the test with RXF 393 renal; 100% in the test with SF-268 CNS. Also, the growth is 105% with SF-295 CNS; 99.2% with SF-539 CNS; 102% in the test with UACC-257 melanoma; 109% with M14 melanoma; 109% in the test on HCT-15 colon; 96.5% in the test with SNB-75 CNS. Besides, the growth in the test on SNB-19 CNS was 111%; with U251 CNS it was 106%; in the test on PC-3 prostate, 102%; in the test with SK-MEL-5 melanoma, 113%; with UACC-62 melanoma it was 106%; with LOX IMVI melanoma, 96.9%. Also, the growth with SK-MEL-28 melanoma is 111%.

As to `CCN1C(=O)N(CC)C2Nn3c(s/c(=C\c4ccccc4Br)c3=O)=NC21` (stereo unspecified), the growth was 13.6% in the test on DU-145 prostate; 10.7% in the test with K-562 leukemia; 59.5% with MALME-3M melanoma; 19.7% in the test on MDA-MB-231 breast; 28.4% in the test with RXF 393 renal; 50.1% in the test on SF-268 CNS. Moreover, the growth is 25.2% in the test with SF-295 CNS; -20.1% (active) in the test with SF-539 CNS; 46.1% with UACC-257 melanoma; 9.07% (active) in the test with M14 melanoma; 18.6% in the test on HCT-15 colon; -1.27% (active) with SNB-75 CNS. The growth with SNB-19 CNS is 26.6%; with PC-3 prostate, 32.1%; with SK-MEL-5 melanoma it was 13%; in the test with UACC-62 melanoma it was 22.8%; with LOX IMVI melanoma it was 20.9%; with SK-MEL-28 melanoma, 42.1%.

Take `COc1ccc2c(c1)c(-c1nc(-c3c[nH]c4ncccc34)cs1)cn2CCCN1CCOCC1`: the growth in the test on DU-145 prostate is 41.5%; in the test with K-562 leukemia it was -5.12% (active); in the test with MALME-3M melanoma it was 5.55% (active); with MDA-MB-231 breast, 9.85% (active); with RXF 393 renal, -9.75% (active); in the test with SF-268 CNS, 43.9%. Also, the growth in the test with SF-295 CNS was -34.4% (active); in the test on SF-539 CNS, 33.6%; in the test on UACC-257 melanoma, 49.9%; with M14 melanoma, 10%; in the test with HCT-15 colon, 13.7%; in the test with SNB-75 CNS it was 21.4%. Also, the growth in the test with SNB-19 CNS is 54.4%; in the test on U251 CNS, 16.3%; in the test with PC-3 prostate, 18.2%; in the test on SK-MEL-5 melanoma, 31.6%; in the test with UACC-62 melanoma, 44.1%; in the test with LOX IMVI melanoma it was 17%. In addition, in the test with SK-MEL-28 melanoma, the growth was -54.1% (active).
